Pf growth 96h: P. falciparum growth inhibition at 96 hours; Potency, µM (doses to about 28.7 µM), for inactives: top-dose activity change, negative = inhibition, usual class: inhibitors; actives 6.9% (n = 320,000); AID 504834; P. falciparum luciferase reporter growth, 96 h; also: potency is read from the fitted curve at half-maximal effect; % is scaled to controls: 0 for no effect and ±100 for the full control effect
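96 h incubation, 37 C, 5% CO2, of luciferase-reporter P. falciparum-infected RBCs (2% hematocrit, 0.05% parasitemia final) with test compounds; endpoint luminescence.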
Cycloheximide cs: counter-screen hit for Shiga toxin inhibitors, cycloheximide; cell reporter, cycloheximide protein synthesis inhibition counterscreen; max response, %; actives 12% (n = 300,000); in the data active = max response mostly above about 13%, no sharp cut-off; inactive = mostly below about 14%; also: read at 38.3 µM for the half of the compounds with a filed dose; 0% is about no effect
Pf growth 48h: inhibits P. falciparum growth in the first generation, 48 h; P. falciparum luciferase growth in erythrocytes, 48 h; Potency, µM (doses to about 28.7 µM), without a hit: at the top dose activity change, negative = inhibition, usual class: inhibitors; actives 5.9% (n = 310,000); AID 504832; also: potency is read from the fitted curve at half-maximal effect; % is scaled to controls: 0 for no effect and ±100 for the full control effect
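Here the parasites carry a stable luciferase gene and grow inside erythrocytes in Albumax-based RPMI medium with compound for one erythrocytic cycle. Activity is scored as loss of luminescent signal.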
Shiga toxin inh: blocks Shiga toxin action in Vero cells; Vero cells, Shiga toxin protein synthesis inhibition reporter; inhibition, % at 38.7 µM; actives 9.2% (n = 290,000); AID 2315; in the data active = inhibition mostly above about 28%, no sharp cut-off; inactive = mostly below about 43%; also: 0% is about no effect
* marks the source's active call; other numbers are inactive results; ? = inconclusive; nt = no result given; + = active, no number. Most compounds without a hit are left out; they make up all but 21% or so of the library. Unless noted, calls follow the shape of the dose curve; as a rule, active = well fitted inhibition curve with a large enough effect; inconclusive = small, poorly fitted or top-dose-only effect, or another doubt; inactive = no such curve, though single readings can be large or run the other way.

SMILES	Pf growth 96h	Cycloheximide cs	Pf growth 48h	Shiga toxin inh
Cc1nnc(NC(=O)CCC(=O)NC2CCCCCCC2)s1	18.1%	-0.7	31.5%	-2.8
Cc1cc(NS(=O)(=O)c2ccc(Nc3nc(-c4sc(C)nc4C)cs3)cc2)no1	1.5%	-2.7	nt	14.9
CC(=O)N1CCN(c2nc3ccc(Br)cc3s2)CC1	67.5%	26.6*	84.7%	53.1*
CC[C@H](C)[C@H](NC(=O)[C@H](Cc1ccc(O)cc1)NC(=O)[C@@H]1CCCN1C(=O)[C@@H](N)CCCN=C(N)N)C(=O)N[C@@H](CC(C)C)C(=O)O	nt	-4.5	nt	-2.1
CN(C)S(=O)(=O)c1ccc(NC(=O)/C=C/c2ccccc2Cl)cc1	?	1.1	?	2.4
COc1ccc(C(=O)Nc2cc(OC)c(Cl)cc2Cl)cc1	84.3%	16.9	100.3%	29.1
COc1ccc(/C=C(/NC(=O)c2ccco2)C(=O)Nc2ccc(C(=O)O)cc2)cc1	?	-3.8	8.4%	1.1
CC(=O)c1cccc(NC(=O)c2csc3c2CCCCC3)c1	?	36.7*	-15.6%	54.7*
O=C(Cn1nnc(-c2ccccc2)n1)c1ccccc1	?	2.1	8.1%	84.2
COCCn1nnnc1CN1C2CCCC1CC(NC(C)=O)C2 (stereo not given)	13.1µM*	-5.1	29.4%	-2.6
COc1cccc(NC(=O)Nc2nc(-c3ccc(OC)c(OC)c3)cs2)c1	11.7µM*	21.8*	?	66.6*
CN1CCN(C(=O)c2ccc(CNS(=O)(=O)c3cccc(Cl)c3)cc2)CC1	?	-2.4	-13.5%	-15.3
Cc1ccc(C(=O)Nc2nnc(Cc3ccccc3)s2)cc1	0.1%	1.5	7.6%	-2.9
O=C(O)c1ccc(S(=O)(=O)N2CCc3ccccc3C2)cc1	9.28µM*	-0.7	-9.3%	-14.8
COc1cc(/C=C2\SC(=Nc3ccc(O)cc3)NC2=O)cc(OC)c1OC	?	5.3	?	-4.1
CCCCn1c(SCC(=O)N(CC)C2CCS(=O)(=O)C2)nc2cc(S(N)(=O)=O)ccc21 (stereo not given)	-8.3%	-2.8	-15.5%	-8.3
CCOC(=O)c1ccc(NC(=O)c2nc[nH]c2C(=O)N[C@@H](C)C(=O)OC(C)(C)C)cc1	?	-5.4	?	10.8
COc1ccc(S(=O)(=O)N(C)CC(=O)N2CCCC2)cc1OC	54.8%	-0.9	0.0%	13.7
Cc1nn(C)cc1CN(C)S(=O)(=O)c1cccc([N+](=O)[O-])c1	-24.2%	-1.5	6.9%	-7.7
COc1cc(SC)ccc1C(=O)NCc1ccc(C)cc1	?	16.1*	?	30.7
COc1ccc(Nc2nnc(SCC(=O)c3cc(C)n(CC4CCCO4)c3C)s2)cc1 (stereo not given)	nt	43.0*	5.86µM*	111.5*
COc1ccc(C2=NN(c3ccccc3)C(=O)/C2=C\c2ccc(O)c(OC)c2)cc1	?	14.0	13.1µM*	22.0
COc1cc2ncnc(N[C@H](C)c3ccccc3)c2cc1OC	13.1µM*	-4.5	?	-16.0
CCOc1ccc2ccccc2c1CNCCN1CCOCC1	5.22µM*	1.7	13.1µM*	-4.7
O=C(Cn1ncn2c(cc3sccc32)c1=O)NC1CCCC1	8.28µM*	-8.0	17.4%	-6.5
SMILES	Pf growth 96h	Cycloheximide cs	Pf growth 48h	Shiga toxin inh
CN(C)c1ccc(C=NC(CO)C(O)c2ccc([N+](=O)[O-])cc2)cc1 (stereo not given)	11.9%	-0.6	32.5%	15.0
COC(=O)c1cc(O)cc(OC)c1C(=O)c1c(O)cc(C)cc1O	5.22µM*	-3.6	?	-11.0
CCCCOc1ccc(NC(=O)CSc2nnnn2C)cc1	nt	3.5	16.1%	23.4
CCOc1ccc(CN2CCNC(=O)C2CC(=O)NCc2csc(C)n2)cc1 (stereo not given)	3.29µM*	0.2	-3.4%	-6.0
CC1Oc2ccccc2OC1C(=O)Nc1nccs1 (stereo not given)	5.1%	18.3*	4.4%	25.4
O=C(Cc1cccs1)Nc1ccc(F)c(F)c1	?	-2.4	9.4%	-3.5
Cc1c(C(=O)N/N=C/c2ccc(N3CCOCC3)cc2)nc2ccccn12	-2.2%	-8.6	?	-3.1
O=C(N/N=C(/c1ccccc1)c1ccncc1)c1ccc2c(c1)OCO2	-43.1%	-3.5	-1.0%	-5.4
CC1CC(C)CN(S(=O)(=O)CCNC(=O)c2ccccc2)C1 (stereo not given)	-5.4%	nt	0.1%	nt
c1ccc2c(c1)SCc1c-2[nH]c2ccccc12	nt	15.1*	nt	46.9*
Cn1c(SCC(=O)NC2CCS(=O)(=O)C2)nnc1-c1ccco1 (stereo not given)	4.6%	nt	10.2%	nt
Nc1[nH]nc2nc3ccccc3cc12	-9.4%	15.1	46.9%	16.2
CCCCC1=NN(C(=O)c2ccco2)C(O)(C(F)(F)F)C1 (stereo not given)	-9.4%	9.2	51.4%	13.6
Nc1cc(-c2ccc(Cl)cc2)nn1S(=O)(=O)c1ccc(Cl)cc1	3.29µM*	-1.0	nt	-15.6
Cc1ccc(C)c(NC(=O)COc2cccc3c2CCN(Cc2ccccc2)C3=O)c1	?	-2.6	-15.6%	-1.3
COc1ccc(C(=O)Oc2cccc(/C=N/NC(N)=S)c2)cc1	-1.5%	16.0*	37.3%	51.0*
O=C(N/N=C/c1ccccc1[N+](=O)[O-])c1ccc(CN2CCOCC2)cc1	9.28µM*	16.4	25.1%	-18.9
Cc1cc2ncn(C(=O)N3CCC(C)CC3)c2cc1C	37.4%	27.9*	100.0%	66.7*
Cc1nnc(NC(=O)CSc2ccccn2)s1	13.1µM*	1.2	7.0%	20.8
O=C(Cn1nc(-c2ccccc2)ccc1=O)NCc1ccc2c(c1)OCO2	1.31µM*	-2.3	5.2%	-11.8
O=C(Cc1cccs1)N1CCCC(c2nc3c(nnn3Cc3ccccc3Cl)c(=O)[nH]2)C1 (stereo not given)	32.2%	5.8	5.22µM*	23.2
O=C(COc1ccccc1Cl)c1ccc2c(c1)CCCC2	169.4%	26.2*	146.5%	53.4*
c1ccc(C(c2ccccc2)N2CCN(c3nc4ccccc4n4cnnc34)CC2)cc1	1.65µM*	2.1	1.85µM*	-24.6
CC1=CN2C(=N)/C(=C/c3cn(CCCOc4ccccc4C)c4ccccc34)C(=O)N=C2S1	73.6%	66.9*	198.6%	24.3*
O=C(NCCO)C1COc2ccccc2O1 (stereo not given)	-16.3%	-2.9	9.5%	-4.6
SMILES	Pf growth 96h	Cycloheximide cs	Pf growth 48h	Shiga toxin inh
Cc1ccc(S(=O)(=O)N2CCC(C(=O)OCC(=O)N(Cc3ccccc3)C(C)(C)C)CC2)cc1C	-24.3%	nt	?	nt
CCOc1ccccc1NC(=O)CCSc1nc2n[nH]c(C)c2c(=N)n1-c1ccccc1Cl	115.1%	-4.4	11.7µM*	-3.9
COc1ccc(-c2csc(NC(C)=O)n2)cc1OC	nt	21.2*	28.9%	20.3
CC(C)(C)c1csc(SCC(=O)Nc2ccc(Cl)cn2)n1	?	-0.2	11.7µM*	14.6
C[C@H](NC(=O)[C@@H](Cc1c[nH]c2ccccc12)NC(=O)[C@@H](N)Cc1cnc[nH]1)C(=O)N[C@@H](Cc1c[nH]c2ccccc12)C(=O)N[C@H](Cc1ccccc1)C(=O)N[C@@H](CCCCN)C(N)=O	nt	-3.2	nt	-3.3
COc1ccc(C(=O)Nc2ccccc2C(=O)Nc2cc(C)ccn2)cc1	-23.4%	40.7*	112.8%	nt
Cc1cnc(NC(=O)CSc2nnc(C)n2N)s1	10.9%	-2.0	14.5%	10.7
O=C(NNC(=O)C1CC=CCC1)c1ccccc1O (stereo not given)	?	17.6*	54.1%	24.9
COc1ccccc1CNC(=O)[C@H](Cc1c[nH]c2ccccc12)NC(=O)[C@@H]1Cc2ccccc2CN1	10.4µM*	-0.6	?	1.8
NC(=O)NOCc1ccc(Cl)cc1Cl	17.8%	-4.9	27.7%	1.9
COC(=O)CCC(=O)OC1(C)C(=O)C=C2C=C(C3CC3)N(Cc3ccc(OC)cc3)C=C2C1=O (stereo not given)	?	-3.3	?	-6.5

Screens: PubChem BioAssay, National Center for Advancing Translational Sciences (NCATS)
